Measured values from PubChem BioAssay (NCATS).
“And” between values parts separate entries of the source, which are not always exact repeats. Equal entries are not always repeated. Values without a mark were called inactive.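 The calls were made as follows: active = compounds whose dose series gives a full or clear partial fitted curve of increased nuclear translocation; inconclusive = weak partial curve or effect only at the top dose; inactive = no dose-dependent translocation response.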

What follows are compounds tested against Glucocorticoid receptor (Homo sapiens) (UniProt P04150) (assay: GR-GFP Redistribution (AID 450)). Details: U2OS GR-GFP nuclear translocation, laser cytometry, 2 h.
Sequence of Glucocorticoid receptor (Homo sapiens) (P04150 whole entry, looked up): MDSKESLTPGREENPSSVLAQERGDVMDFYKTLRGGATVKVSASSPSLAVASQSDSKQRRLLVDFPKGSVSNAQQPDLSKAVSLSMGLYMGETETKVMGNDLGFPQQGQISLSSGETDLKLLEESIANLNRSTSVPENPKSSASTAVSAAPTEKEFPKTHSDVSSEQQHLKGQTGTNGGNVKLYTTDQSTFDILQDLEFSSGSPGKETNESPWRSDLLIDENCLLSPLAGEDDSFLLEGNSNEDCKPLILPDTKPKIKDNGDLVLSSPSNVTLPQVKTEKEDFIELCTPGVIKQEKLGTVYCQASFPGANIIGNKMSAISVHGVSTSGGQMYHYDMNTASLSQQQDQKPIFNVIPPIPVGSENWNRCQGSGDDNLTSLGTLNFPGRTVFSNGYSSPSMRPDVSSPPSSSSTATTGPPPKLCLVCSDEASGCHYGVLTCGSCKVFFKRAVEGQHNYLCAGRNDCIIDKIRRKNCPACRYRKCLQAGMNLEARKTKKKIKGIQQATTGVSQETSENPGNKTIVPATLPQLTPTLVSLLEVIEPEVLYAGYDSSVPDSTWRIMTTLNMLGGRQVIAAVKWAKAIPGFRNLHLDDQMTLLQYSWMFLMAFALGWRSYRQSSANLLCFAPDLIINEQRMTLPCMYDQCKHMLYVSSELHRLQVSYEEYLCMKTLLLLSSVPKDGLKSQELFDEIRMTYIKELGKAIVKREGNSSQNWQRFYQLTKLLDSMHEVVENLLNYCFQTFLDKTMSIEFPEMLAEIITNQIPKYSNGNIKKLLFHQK
From the text: NIH Molecular Libraries Screening Centers Network [MLSCN]
NIH Chemical Genomics Center [NCGC]
The glucocorticoid receptor (GR) Redistribution assay (BioImage) enables the visualization of GR cytoplasmic to nuclear translocation by the use of a GR-GFP fusion. GR is normally cytosolic, however ligands such as dexamethasone, cause nuclear translocation where the protein binds to response elements and interacts with various co-factors to modulate transcription. Because both functional agonists and antagonists can induce nuclear translocation, this assay can detect ligands regardless of their effects on gene expression. GR-GFP expressing U20S cells were used here. Dexamethasone was the positive control for translocation and data normalization. Detection of nuclear translocation was performed in 1536-well plates using the Acumen laser scanning plate cytometer (TTP LabTech). Validation of this assay and a detailed protocol have been described.
NCGC Assay Protocol Summary:
GR-GFP U2OS cells were maintained in DMEM with Glutamax and high glucose, 1% v/v penicillin-streptomycin, and 0.5 mg/mL Geneticin. For cell culture, 10% […] fetal bovine serum (FBS) was used (Invitrogen #26140-079). For cell plating 10% dextran, charcoal-stripped FBS (Hyclone SH30068.03) was used. U2OS cells were trypsin treated, suspended in medium, and passed through a 40 um basket filter. The cells were seeded at 600 cells/5 uL/well into clear-bottom black sided 1536-well plates and incubated for approximately 20 hrs, 37degC, 5%, CO2 in a tissue culture incubator. Twenty-three nL of compound was delivered by pin tool and the plates were incubated as above for 2 hrs. The compounds were tested as a 7-point titration ranging from 46 uM to 0.6 nM. The cells were fixed using the Kalypsys Washer/Dispenser station. The fixing protocol involved aspiration of the cell media, addition of 6 uL/well of PBS, aspiration of PBS, addition of 5uL/well of 100% methanol, aspiration of methanol, and addition of 3 uL/well PBS with 1.5 uM propidium iodide (PI). The plates were read by the Acumen Explorer using a 1 x 8 um scan of the whole well area. PI fluorescence triggered the collection of PI and GFP signals. A nuclei population was defined by a 10 to 100 um width and depth filter that eliminated small and large fluorescent particles. Two subpopulations of nuclei were then defined by peak intensity of GFP fluorescence to obtain translocated and untranslocated objects. The number of translocated objects was used for data normalization.
Keywords: NIH Roadmap, MLSCN, MLI, MLSMR, sOGT, qHTS, NCGC
Potency is read from the fitted curve at half-maximal effect.

| SMILES | Potency |
| --- | --- |
| CC(C)[N+](C)(CCC(C(N)=O)(c1ccccc1)c1ccccc1)C(C)C | > 20.6 µM |
| OC(c1ccccc1)(c1ccccc1)C1CCNCC1 | > 20.6 µM |
| O=C(O)c1nn(Cc2ccc(Cl)cc2Cl)c2ccccc12 | > 46 µM |
| CN1[C@@H]2CC[C@H]1CC(OC(=O)c1cc(Cl)cc(Cl)c1)C2 (stereo partly specified) | > 46 µM |
| O=C(CCCN1CCC(n2c(=O)[nH]c3ccccc32)CC1)c1ccc(F)cc1 | > 20.6 µM |
| C[N+]1(C)[C@@H]2CC[C@H]1CC(OC(=O)C(CO)c1ccccc1)C2 (stereo partly specified) | > 20.6 µM |
| CCCCCCCCC(=O)NCc1ccc(O)c(OC)c1 | > 46 µM |
| O=C1NCN(c2ccccc2)C12CCN(CCCOc1ccc(F)cc1)CC2 | > 46 µM |
| NC(=O)CN1CCCC1=O | > 46 µM and > 20.6 µM |
| COP(=O)(OC)C(O)C(Cl)(Cl)Cl (stereo unspecified) | > 20.6 µM |
| c1ccc2nc(N3CCNCC3)ccc2c1 | > 46 µM and > 20.6 µM |
| COC(=O)C1=CCCN(C)C1 | > 46 µM and > 20.6 µM |
| CCC(=O)O[C@H]1CC[C@H]2[C@@H]3CCC4=CC(=O)CC[C@]4(C)[C@H]3CC[C@]12C | > 20.6 µM |
| COc1ccc(C(=O)N2CCCC2=O)cc1 | > 46 µM and > 20.6 µM |
| COc1ccc(CN2CCNCC2)c(OC)c1OC | > 20.6 µM |
| Oc1ccc2[nH]cc(CCCCN3CC=C(c4ccccc4)CC3)c2c1 | > 46 µM |
